For five compounds, composite z-score and z-score results are on record in PubChem BioAssay.

Assay [1] can be described thus: binders of probe aFSTL3 on microarray, primary screen, stem cell growth factor project, biochemical, small-molecule microarray, fluorescence 635/667 (AID 1064).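 Further: measures binding of the biotinylated anti-FSTL3 antibody to printed compounds.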 The following applies: higher = more signal.
Assay [2] can be described thus: binders from COS7 lysate, DM2A8 probe, primary screen, torsin A project, cell lysate, small-molecule microarray, fluorescence 635/667 (AID 1065). The following applies: higher = more signal, COS7 lysate expressing mutant human TOR1A.
Assay [3] in a line: binders of probe aFGF2 on microarray, primary screen, stem cell growth factor project, biochemical, small-molecule microarray, fluorescence 635/667 (AID 1067).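 Further: measures binding of biotinylated aFGF2 protein to printed compounds on slides; z-score merges feature fluorescence and signal-to-noise across triplicate slides.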 The note with it: higher = more signal.
Assay [4] is described as follows: binders of probe aFGF10 on microarray, primary screen, stem cell growth factor project, biochemical, small-molecule microarray, fluorescence 635/667 (AID 1071).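 Further: score merges 667 nm spot intensity and signal to noise from triplicate slides.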 The following applies: higher = more signal.
Assay [5] concerns the target Neurogenic locus notch homolog protein 2 (Homo sapiens) (UniProt Q04721). Briefly: Notch2 binders on small-molecule microarrays, primary screen, biochemical, small-molecule microarray, 635 nm fluorescence, stem cell growth factors (AID 1073). The note with it: Notch2 binding, higher = more signal.
In assay [6] the target is Pro-neuregulin-1, membrane-bound isoform (Homo sapiens) (UniProt Q02297). Briefly: NRG1 binders on small-molecule microarrays, primary screen, psychiatric disease protein project, biochemical, small-molecule microarray, fluorescence 635/667 (AID 1075).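 Further: score combines 667 nm spot fluorescence with signal to noise.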 The following applies: NRG1 binding, 635 nm fluorescence, higher = more signal.
Sequence of Pro-neuregulin-1, membrane-bound isoform (Homo sapiens) (Q02297 whole entry, looked up, the tested form may be a part, canonical isoform): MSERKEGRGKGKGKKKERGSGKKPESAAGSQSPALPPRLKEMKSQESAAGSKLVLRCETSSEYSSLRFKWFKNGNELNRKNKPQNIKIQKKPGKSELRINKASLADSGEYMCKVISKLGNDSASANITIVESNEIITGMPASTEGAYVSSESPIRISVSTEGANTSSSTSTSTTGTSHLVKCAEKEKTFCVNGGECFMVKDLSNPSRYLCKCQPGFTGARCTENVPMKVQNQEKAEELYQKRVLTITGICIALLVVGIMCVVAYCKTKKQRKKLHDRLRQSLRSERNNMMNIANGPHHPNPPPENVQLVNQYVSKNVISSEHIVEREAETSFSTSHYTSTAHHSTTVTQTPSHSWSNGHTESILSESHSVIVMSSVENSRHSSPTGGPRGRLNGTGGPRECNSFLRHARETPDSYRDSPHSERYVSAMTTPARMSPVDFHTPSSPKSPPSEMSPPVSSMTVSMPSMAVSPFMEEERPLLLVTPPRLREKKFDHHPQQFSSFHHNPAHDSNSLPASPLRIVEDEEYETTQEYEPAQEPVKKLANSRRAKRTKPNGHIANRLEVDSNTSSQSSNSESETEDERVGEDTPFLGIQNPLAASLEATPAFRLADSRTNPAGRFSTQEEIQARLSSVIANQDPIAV
Assay [7] relates to Neuregulin-1 EGF-like domain. In words: binders of neuregulin-1 EGF-like domain, primary screen, biochemical, small-molecule microarray, 635 nm fluorescence (AID 1081).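 Further: binding of the protein to compounds printed on small-molecule microarray slides.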 The note with it: small-molecule microarray binding, higher = more signal.
Assay [8] in a line: FRG1 promoter luciferase signal modulators, primary screen, FRG1 inhibition for FSHD, cell-based, C2C12 myotubes, firefly/Renilla luciferase, luminescence (AID 1084). The following applies: higher = more signal, called active from +8 up or from −8 down.
Assay [9] in a line: binders of probe aFST on microarray, primary screen, stem cell growth factor project, biochemical, small-molecule microarray, fluorescence 635/667 (AID 1086).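 Further: score merges 667 nm fluorescence with signal-to-noise of each printed compound spot.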 The following applies: higher = more signal.
Assay [10] in a line: binders of probe aHhip on microarray, primary screen, stem cell growth factor project, biochemical, small-molecule microarray, fluorescence 635/667 (AID 1087).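 Further: score merges spot fluorescence at 667nm with spot signal to noise ratio.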 The following applies: higher = more signal.
Assay [11] has as its system PRMT1 (protein arginine N-methyltransferase 1). In words: PRMT1 binders on small-molecule microarrays, primary screen, biochemical, small-molecule microarray, 635 nm fluorescence (AID 1088).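 Further: binding of Prmt1 protein to compounds spotted on small-molecule microarray slides.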 The following applies: small-molecule microarray binding, higher = more signal.
A short description of assay [12]: yeast growth modulation, basal conditions, primary screen, YJM789 clinical isolate, OD600, 24 h (AID 1089).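 Further: growth of clinical yeast isolate S. cerevisiae YJM 789 seeded 1000 cells per well; test concentration not given here.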 The following applies: S. cerevisiae YJM789 growth, higher = more signal, called active from +8 up or from −8 down.
Assay [13] is described as follows: fission yeast growth modulation, primary screen, strain 972, OD600, 24 h, no modulator (AID 1090).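 Further: basal condition with compound alone and no growth modifier present; test concentration not given here.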 The following applies: S. pombe 972 growth, higher = more signal, called active from +8 up or from −8 down.
Assay [14] is described as follows: S. cerevisiae growth modulation with rapamycin, primary screen, strain BY4716, OD600, 96 h (AID 1091). Further: test concentration not given here. The following applies: higher = more signal, called active from +8 up or from −8 down.
For assay [15], the target named is Torsin-1A-interacting protein 2 (Homo sapiens) (UniProt Q8NFQ8). Briefly: LULL1 binders on small-molecule microarray, primary screen, cell lysate, human LULL1 lysate, 635/667 nm fluorescence (AID 1092).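 Further: probe is lysate of COS7 cells overexpressing human LULL1; score merges per-feature 667 nm fluorescence with signal-to-noise.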 The following applies: hLULL1 lysate binding, 635 nm fluorescence, higher = more signal.
Sequence of Torsin-1A-interacting protein 2 (Homo sapiens) (Q8NFQ8 whole entry, looked up): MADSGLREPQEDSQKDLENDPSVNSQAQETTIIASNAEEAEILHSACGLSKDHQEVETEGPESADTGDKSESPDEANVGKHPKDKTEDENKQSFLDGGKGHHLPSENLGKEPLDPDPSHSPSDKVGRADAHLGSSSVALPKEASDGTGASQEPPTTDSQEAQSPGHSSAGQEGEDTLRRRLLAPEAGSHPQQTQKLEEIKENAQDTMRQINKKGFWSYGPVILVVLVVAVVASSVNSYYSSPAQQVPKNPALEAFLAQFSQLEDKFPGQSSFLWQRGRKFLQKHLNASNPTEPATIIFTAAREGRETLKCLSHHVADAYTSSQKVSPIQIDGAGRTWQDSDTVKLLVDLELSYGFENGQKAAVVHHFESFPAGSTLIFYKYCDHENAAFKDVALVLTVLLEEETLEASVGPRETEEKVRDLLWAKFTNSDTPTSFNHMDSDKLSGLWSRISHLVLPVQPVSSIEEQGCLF
Assay [16] is described as follows: E. coli growth modulation, two-sided OD650, primary screen, E. coli filamentation project, strain DRC41, 24 h (AID 1093).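 Further: MC1000 strain lacking acrAB efflux and sulA so SOS filamentation is blocked; test concentration not given here.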 The following applies: OD650, 24 h, higher = more signal, called active from +8 up or from −8 down.
Assay [17] is described as follows: small-molecule microarray binders of probe aLefty2, primary screen, biochemical, biotinylated probe, 635/667 nm fluorescence (AID 1094).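 Further: score merges spot fluorescence near 667 nm with spot signal-to-noise ratio.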 The note with it: higher = more signal.
Assay [18] relates to Noggin (protein binding on small-molecule microarray). In words: Noggin binders on small-molecule microarray, primary screen, biochemical, 635/667 nm fluorescence (AID 1095).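 Further: score merges 667 nm feature fluorescence with signal to noise over triplicate slides.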 The following applies: 635 nm fluorescence, higher = more signal.
For assay [19], the target named is Neurogenic locus notch homolog protein 3 (Homo sapiens) (UniProt Q9UM47). Briefly: NOTCH3 binders on small-molecule microarray, primary screen, biochemical, 635/667 nm fluorescence (AID 1096). The note with it: NOTCH3 binding, 635 nm fluorescence, higher = more signal.
Sequence of Neurogenic locus notch homolog protein 3 (Homo sapiens) (Q9UM47 whole entry, looked up): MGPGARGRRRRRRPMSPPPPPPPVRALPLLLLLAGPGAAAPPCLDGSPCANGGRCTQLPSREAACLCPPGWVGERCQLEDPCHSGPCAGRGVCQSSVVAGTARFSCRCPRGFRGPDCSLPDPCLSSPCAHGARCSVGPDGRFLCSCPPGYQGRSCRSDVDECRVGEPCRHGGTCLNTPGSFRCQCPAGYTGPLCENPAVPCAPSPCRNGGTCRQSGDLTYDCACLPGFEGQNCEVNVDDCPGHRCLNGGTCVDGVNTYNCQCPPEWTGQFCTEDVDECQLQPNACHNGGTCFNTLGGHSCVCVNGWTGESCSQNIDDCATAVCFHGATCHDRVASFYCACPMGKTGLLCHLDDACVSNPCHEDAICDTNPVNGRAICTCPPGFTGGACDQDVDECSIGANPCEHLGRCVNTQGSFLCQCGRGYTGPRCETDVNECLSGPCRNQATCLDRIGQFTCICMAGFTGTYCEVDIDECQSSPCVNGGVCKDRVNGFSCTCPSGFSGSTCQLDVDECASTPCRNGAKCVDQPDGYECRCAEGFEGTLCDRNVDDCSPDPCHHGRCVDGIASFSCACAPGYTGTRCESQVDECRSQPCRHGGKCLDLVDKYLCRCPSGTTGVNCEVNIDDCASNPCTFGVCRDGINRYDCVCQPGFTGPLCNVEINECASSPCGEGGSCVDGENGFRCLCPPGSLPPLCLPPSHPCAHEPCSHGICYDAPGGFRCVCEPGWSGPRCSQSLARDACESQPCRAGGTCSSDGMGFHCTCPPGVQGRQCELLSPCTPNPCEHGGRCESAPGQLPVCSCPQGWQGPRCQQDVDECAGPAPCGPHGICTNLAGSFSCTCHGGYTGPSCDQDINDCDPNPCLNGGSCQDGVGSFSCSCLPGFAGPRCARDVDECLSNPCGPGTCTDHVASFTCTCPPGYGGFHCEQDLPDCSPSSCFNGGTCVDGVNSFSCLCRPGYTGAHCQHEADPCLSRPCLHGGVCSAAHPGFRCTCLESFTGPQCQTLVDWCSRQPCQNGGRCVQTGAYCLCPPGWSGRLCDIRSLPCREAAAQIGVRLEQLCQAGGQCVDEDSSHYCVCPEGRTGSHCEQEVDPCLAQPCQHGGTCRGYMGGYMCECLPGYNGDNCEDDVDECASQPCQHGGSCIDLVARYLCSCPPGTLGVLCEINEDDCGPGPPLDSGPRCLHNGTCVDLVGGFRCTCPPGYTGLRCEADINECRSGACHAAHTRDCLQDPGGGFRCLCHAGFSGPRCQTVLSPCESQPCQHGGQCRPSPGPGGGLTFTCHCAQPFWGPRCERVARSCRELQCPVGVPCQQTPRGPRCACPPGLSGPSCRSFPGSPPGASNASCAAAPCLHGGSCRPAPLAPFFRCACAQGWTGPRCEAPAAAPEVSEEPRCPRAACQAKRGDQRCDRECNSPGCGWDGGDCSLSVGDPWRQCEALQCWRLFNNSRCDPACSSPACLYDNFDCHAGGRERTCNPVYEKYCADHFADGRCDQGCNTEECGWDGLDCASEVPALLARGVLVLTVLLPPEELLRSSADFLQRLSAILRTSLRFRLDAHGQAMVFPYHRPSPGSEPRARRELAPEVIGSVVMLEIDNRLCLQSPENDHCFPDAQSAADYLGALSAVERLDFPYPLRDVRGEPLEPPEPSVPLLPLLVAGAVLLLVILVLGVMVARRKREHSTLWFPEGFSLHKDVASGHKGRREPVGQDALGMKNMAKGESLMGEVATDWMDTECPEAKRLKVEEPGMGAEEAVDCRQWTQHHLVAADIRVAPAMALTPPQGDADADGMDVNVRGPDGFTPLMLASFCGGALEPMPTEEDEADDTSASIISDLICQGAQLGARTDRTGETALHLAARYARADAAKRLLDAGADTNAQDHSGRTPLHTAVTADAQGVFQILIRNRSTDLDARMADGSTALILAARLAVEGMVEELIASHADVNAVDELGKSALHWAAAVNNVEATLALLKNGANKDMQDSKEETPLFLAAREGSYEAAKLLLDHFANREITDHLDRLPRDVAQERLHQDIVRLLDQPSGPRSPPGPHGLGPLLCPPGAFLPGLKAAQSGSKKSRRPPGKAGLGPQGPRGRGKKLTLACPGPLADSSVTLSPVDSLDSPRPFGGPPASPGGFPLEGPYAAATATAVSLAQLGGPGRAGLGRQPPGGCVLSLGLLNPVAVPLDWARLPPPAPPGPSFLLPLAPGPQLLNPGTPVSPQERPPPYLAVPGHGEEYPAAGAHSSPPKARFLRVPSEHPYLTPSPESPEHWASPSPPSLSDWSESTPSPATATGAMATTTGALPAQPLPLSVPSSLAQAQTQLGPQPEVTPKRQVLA
Assay [20] can be described thus: small-molecule microarray binders of probe aEGFR, primary screen, biochemical, biotinylated probe, 635/667 nm fluorescence (AID 1097).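 Further: probe is a biotinylated anti-EGFR antibody binding compounds printed on slides; score combines fluorescence near 667 nm and signal to noise of each spot.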 The note with it: higher = more signal.

Active and inactive are the calls of the source.

On to `C=CCC(OC(C)=O)[C@@H]1[C@@H](N(Cc2cc3ccccc3o2)C(=O)Cc2ccc(OC)cc2)c2cc(OCCCO)ccc2N1C(=O)c1ccc2ccccc2n1` (stereo not given in full), for which the composite z-score in [1] is -0.0558; in assay [2], -0.24; in [3] it was 0.0372; in [4] it was 0.176; in assay [5] it was 0.0554; in assay [6], -0.251. In addition, the composite z-score in assay [7] is -0.0159; in [9], 0.271; in assay [10], 0.12; in assay [11] it was 0.404; in [15] it was 0.295; in assay [17], 0.0478. Further, the composite z-score in assay [18] is 0.356; in assay [19] it was 0.0707; in assay [20], 0.0453. Also, the z-score in assay [8] is 0.544 (inactive); in assay [12] it was -0.256 (inactive); in [13], -0.844 (inactive); in assay [14] it was 0.292 (inactive); in assay [16], 1.03 (inactive).
In the case of `O=C1C2C=CC(C(O)c3c(F)cccc3Cl)N(Nc3ccc([N+](=O)[O-])cc3)C2C(=O)N1c1ccccc1` (stereo not given), the composite z-score in assay [1] came out at 0.0505; in [2], 0.572; in assay [3], 0.147; in assay [4] it was 0.89; in assay [5], 1.61; in assay [6] it was 1.12. Moreover, the composite z-score in assay [7] is 1.01; in assay [9], 1.37; in assay [10] it was -0.0618; in assay [11], 1.55; in [15] it was 3.54; in [17], 0.13. Also, the composite z-score in assay [18] was 0.432; in [19] it was 1.09; in assay [20], -0.0021. The z-score in assay [8] is -1.18 (inactive); in assay [12] it was -1.01 (inactive); in assay [13], 1.35 (inactive); in assay [14], 4.59 (inactive); in [16], 0.636 (inactive).
For the compound `COC(=O)[C@@]1(Cc2ccccc2)[C@H]2c3cc(C(=O)N(C)C)n(Cc4ccc(S(C)(=O)=O)cc4)c3C[C@H]2CN1C(=O)c1ccccc1`, the composite z-score in assay [1] was 0.442; in [2], 0.198; in assay [3] it was 0.431; in assay [4], 0.443; in assay [5], 1.48; in [6], 2.03. Also, the composite z-score in assay [7] is 1.22; in assay [9], 0.744; in assay [10] it was -0.118; in assay [11] it was -0.541; in [15], 3.51; in [17], 0.384. The composite z-score is -0.415 in [18], 1.11 in assay [19] and 0.211 in [20]. Further, the z-score in assay [8] is 2.39 (inactive); in [12] it was 0.407 (inactive); in assay [13] it was 0.279 (inactive); in [14] it was 0.654 (inactive); in assay [16] it was -1.59 (inactive).
`CCCCN1CC=CC23O[C@@H]4/C=C\CCCOC(=O)C4[C@H]2C(=O)N(C(CO)C(C)C)[C@@H]3C1=O` (stereo not given in full): the composite z-score in assay [1] was -0.1; in assay [2] it was 0.0253; in assay [3], -0.101; in assay [4], 0.728; in assay [5] it was -0.185; in assay [6] it was -0.164. Besides, the composite z-score in assay [7] is 1.47; in assay [9], -0.228; in assay [10] it was -0.236; in assay [11], -0.385; in [15] it was 0.601; in assay [17], -0.165. Moreover, the composite z-score in [18] was -0.21; in assay [19], -0.754; in [20], 0.371. Besides, the z-score is 0.723 (inactive) in assay [8]; 0.383 (inactive) in assay [12]; -0.74 (inactive) in assay [13]; 0.0577 (inactive) in assay [14]; -0.714 (inactive) in assay [16].
Consider `O=C1C2C=CC(C(O)c3ccc([N+](=O)[O-])cc3)N(Nc3ccccc3F)C2C(=O)N1c1ccccc1` (stereo not given), for which the composite z-score was 0.484 in assay [1]; 0.173 in assay [2]; -0.0172 in [3]; 0.438 in assay [4]; 1.12 in assay [5]; 1.6 in assay [6]. The composite z-score in assay [7] was 1.29; in [9], 0.883; in assay [10] it was -0.163; in assay [11], 0.67; in assay [15], 1.87; in assay [17] it was 0.296. Further, the composite z-score was -0.316 in [18], 0.98 in [19] and -0.0278 in [20]. For the same compound, the z-score in assay [8] was -0.101 (inactive); in assay [12], 0.213 (inactive); in [13], 0.619 (inactive); in assay [14], 1.05 (inactive); in [16], -0.774 (inactive).
